From PubChem BioAssay (Tox21)
Results filed as inconclusive are left out. Entries that show only a call come without a potency. Calls of active or inactive are those of the source. Unless noted, calls come from the whole dose curve; as a rule, active = well fitted curve in the direction sought with a large enough effect in the repeat runs; inconclusive = weak or mixed curves; inactive = no such curve, though single readings can be large; an effect the other way counts as inactive or inconclusive.

Key:
[1] = qHTS assay to identify small molecule agonists of the vitamin D receptor (VDR) signaling pathway - cell viability counter screen (AID 743224); note: nearly all actives have a fitted effect of over 50% in size
Method in brief: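 Luminescence from CellTiter-Glo, read after 30 min at room temperature, reports viability of VDR-bla cells treated with compounds for 16 h at 37C in the wells used for the beta-lactamase FRET read.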

[2] = qHTS assay to identify small molecule antagonists of the vitamin D receptor (VDR) signaling pathway - cell viability counter screen (AID 743225); note: nearly all actives have a fitted effect of over 50% in size
Method in brief: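 HEK293T VDR-bla; cpd + 1a,25-(OH)2D3 3 nM final, 16 h 37C/5% CO2; B/G FRET substrate 2 h RT; then CellTiter-Glo 30 min RT, luminescence.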

[3] = qHTS assay to identify small molecule agonists of the endoplasmic reticulum stress response signaling pathway - cell viability counter screen (AID 1159517; calls by dose curve; note: nearly all actives have a fitted effect of over 50% in size)
Method in brief: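 Cells, HeLa ESRE-bla; density, 1,500/well; dosing, 5 hr at 37 C, 5% CO2; readout, CellTiter-Glo luminescence after 30 min RT.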

[4] = qHTS assay to identify small molecule antagonists of the retinoid-related orphan receptor gamma (ROR-gamma) signaling pathway - cell viability counter screen (AID 1159520); note: nearly all actives have a fitted effect of over 50% in size
Method in brief: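 Cytotoxicity was read from cellular ATP (CellTiter-Glo luminescence) after 16 hr at 37 C with 1 uM doxycycline induction. The inducer was added 2 hr after compound transfer to Tet-on ROR gamma CHO cells.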

[5] = qHTS assay to identify small molecule agonists of the RXR signaling pathway - cell viability counter screen (AID 1159529); note: nearly all actives have a fitted effect of over 50% in size
Method in brief: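 Steps: seed RXR-alpha-UAS-bla HEK 293T cells in assay medium containing 2% charcoal-stripped FBS; incubate 5 hr; add compounds in DMSO; incubate 16 hr at 37 C; after the bla read, add CellTiter-Glo and read luminescence at 30 min.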

[6] = qHTS assay to identify small molecule agonists of the AP-1 signaling pathway - cell viability counter screen (AID 1159525; calls by dose curve; note: nearly all actives have a fitted effect of over 55% in size)
Method in brief: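 Luminescent ATP readout (Cell Titer Glo, 30 min RT), normalised to DMSO and tetra n-octyl ammonium bromide controls. Cells were ME-180 AP-1-bla in 0.5% dialyzed FBS Opti-MEM, with a 5 h, 37 °C compound exposure.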

[7] = target: Retinoic acid receptor RXR-alpha (Homo sapiens) (UniProt P19793); experiment: qHTS assay to identify small molecule agonists of the RXR signaling pathway (AID 1159527; calls by dose curve; note: nearly all actives have a fitted effect of over 35% in size)
Sequence of Retinoic acid receptor RXR-alpha (Homo sapiens) (P19793 whole entry, looked up): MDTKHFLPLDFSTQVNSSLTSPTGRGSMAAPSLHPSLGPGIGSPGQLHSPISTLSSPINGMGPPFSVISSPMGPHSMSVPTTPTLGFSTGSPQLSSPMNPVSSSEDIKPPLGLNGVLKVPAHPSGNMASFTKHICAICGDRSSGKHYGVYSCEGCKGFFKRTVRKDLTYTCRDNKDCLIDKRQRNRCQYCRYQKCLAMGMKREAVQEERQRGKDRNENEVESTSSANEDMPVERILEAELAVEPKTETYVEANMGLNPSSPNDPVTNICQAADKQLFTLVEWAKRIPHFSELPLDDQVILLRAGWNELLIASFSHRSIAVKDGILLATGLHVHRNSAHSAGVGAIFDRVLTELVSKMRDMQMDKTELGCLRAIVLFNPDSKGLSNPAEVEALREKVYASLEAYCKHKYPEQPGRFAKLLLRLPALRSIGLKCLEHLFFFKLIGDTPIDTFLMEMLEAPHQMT
Method in brief: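 Cells plated at 2,000/well, rested 5 hr at 37 C, pin-dosed with DMSO compound solutions, incubated 16 hr, then loaded with B/G FRET substrate for 2 hr at RT before dual-emission fluorescence reading.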

[8] = target: Nuclear receptor ROR-gamma (Homo sapiens) (UniProt P51449); experiment: qHTS assay to identify small molecule antagonists of the retinoid-related orphan receptor gamma (ROR-gamma) signaling pathway (AID 1159521; note: nearly all actives have a fitted effect of over 50% in size)
Method in brief: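 Cells were plated, rested 4 h at 37 C, exposed to compounds for 2 h, then given 1 uM final doxycycline hyclate to induce RORγ expression. After 16 h, ONE-Glo luminescence from the ROR response element reporter was measured.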
Potency is the fitted concentration of half-maximal effect.

Compound | Potency [1] | Potency [2] | Potency [3] | Potency [4] | Potency [5] | Potency [6] | Potency [7] | Potency [8]
Clc1ccccc1CN1CCc2sccc2C1 | inactive | inactive | inactive | inactive | inactive | – | – | –
CC(=O)Nc1ccc(O)cc1 | inactive | inactive | inactive | inactive | inactive | inactive | – | –
CC1=C(/C=C/C(C)=C/C=C/C(C)=C\C=O)C(C)(C)CCC1 | 41.3 µM (active) | – | 41.3 µM (active) | 57.9 µM (active) | 52 µM (active) | – | 0.328 µM (active) | –
C/C=C/C(=O)Oc1c(CCCCCC(C)C)cc([N+](=O)[O-])cc1[N+](=O)[O-] | 13.8 µM (active) | – | 21.9 µM (active) | 19.3 µM (active) | 24.5 µM (active) | – | – | 6.11 µM (active)
Nc1cc(Cl)c([N+](=O)[O-])cc1O | inactive | inactive | inactive | – | inactive | inactive | inactive | inactive
Cc1cc2c(C(C)C)c(O)c(O)c(C=O)c2c(O)c1-c1c(C)cc2c(C(C)C)c(O)c(O)c(C=O)c2c1O | 11.9 µM (active) | 9.52 µM (active) | 10.7 µM (active) | 26.6 µM (active) | 21.3 µM (active) | inactive | – | 10.6 µM (active)
CO[C@H]1C=CO[C@@]2(C)Oc3c(C)c(O)c4c(O)c(cc(O)c4c3C2=O)NC(=O)/C(C)=C\C=C/[C@H](C)[C@H](O)[C@@H](C)[C@@H](O)[C@@H](C)[C@H](OC(C)=O)[C@@H]1C | inactive | inactive | inactive | inactive | 12.4 µM (active) | 49.3 µM (active) | – | 43.6 µM (active)
